Records with an inconclusive call do not appear. The source made the active and inactive calls. Calls follow the shape of the full dose curve.
biological target: Peroxisome proliferator-activated receptor delta (Homo sapiens) (UniProt Q03181); assay: qHTS assay for small molecule agonists of peroxisome proliferator-activated receptor delta signaling (AID 588534); conditions: HEK293T PPARdelta-UAS-bla, beta-lactamase ratio, 18 h; series mostly up to 76.7 µM
How it was run: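 Cells carrying a PPAR-delta beta-lactamase reporter were treated with compounds for 18 h at 37 °C in agonist mode. CCF4 fluorescence was read after 2 h; EC50 and efficacy from Hill fits.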

Peroxisome proliferator-activated receptor delta (Homo sapiens), sequence (Q03181 whole entry, looked up): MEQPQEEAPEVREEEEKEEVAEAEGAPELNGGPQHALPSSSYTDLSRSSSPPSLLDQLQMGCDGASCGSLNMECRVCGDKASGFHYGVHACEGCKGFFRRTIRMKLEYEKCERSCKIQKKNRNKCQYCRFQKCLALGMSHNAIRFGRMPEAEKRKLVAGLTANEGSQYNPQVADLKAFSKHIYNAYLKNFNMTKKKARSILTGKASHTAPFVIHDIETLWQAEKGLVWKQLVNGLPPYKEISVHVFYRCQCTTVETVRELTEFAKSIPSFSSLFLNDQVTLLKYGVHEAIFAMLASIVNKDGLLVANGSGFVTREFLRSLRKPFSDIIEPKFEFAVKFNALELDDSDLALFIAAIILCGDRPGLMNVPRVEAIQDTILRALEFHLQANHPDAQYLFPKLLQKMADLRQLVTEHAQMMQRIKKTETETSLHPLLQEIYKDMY

| Compound | outcome |
| --- | --- |
| BrC(Br)C(Br)Br | inactive |
| Cc1ccc(S(=O)(=O)N=C=O)cc1 | inactive |
| C1CCC2OC2C1 (configuration not stated) | inactive |
| CCCCCCCC/C=C\CCCCCCCCCCCCC | inactive |
| COCCOCCOCCO | inactive |
| Nc1ccccc1S(=O)(=O)O | inactive |
| Cc1cc(C(=O)O)ccc1[N+](=O)[O-] | inactive |
| C=CCOC(=O)COCCC(C)C | inactive |
| Nc1cc([N+](=O)[O-])ccc1C(=O)O | inactive |
| CC1(C)CC(N)CC(C)(CN)C1 (configuration not stated) | inactive |
| C=CCCCC | inactive |
| O=[N+]([O-])c1cccc(Cl)c1 | inactive |
| OC1CCCCCCCCCCC1 | inactive |
| CCCCOCCOCCOCCO | inactive |
| O=C1CCCCCCCCCCC1 | inactive |
| Cc1cccc(C)c1[N+](=O)[O-] | inactive |

| Compound | outcome |
| --- | --- |
| O=C(O)CCSSCCC(=O)O | inactive |
| COC(=O)c1ccccc1S(=O)(=O)NC(=O)Nc1nc(OC(F)F)cc(OC(F)F)n1 | inactive |
| COCCO | inactive |
| O=C(O)c1cccc([N+](=O)[O-])c1 | inactive |
| CCCCCCCCCCCCCCC1CO1 (configuration not stated) | inactive |
| CC(C)[C@@H]1CC[C@@H](C)C[C@H]1O | inactive |
| CC(C)C=O | inactive |
| CCCCNCC | inactive |
| C=CC(=O)NC(C)(C)CS(=O)(=O)O | inactive |
| O=C(O)c1ccccc1C(=O)O | inactive |
| COc1ccc(N)c(OC)c1 | inactive |
| C=C(C)C(=O)OCCCCCCCCCCCC | inactive |
| ON=C1CCCCC1 | inactive |
| CCCCC(CC)COP(=O)(O)OCC(CC)CCCC (configuration not stated) | inactive |
| O=C(O)c1ccc(C(=O)O)c(C(=O)O)c1 | inactive |
| CC(CCl)OC(C)CCl (configuration not stated) | inactive |

— PubChem BioAssay (NCATS)
